Source: PubChem
PrP UTR inh: inhibition of PrP 5' UTR reporter expression | cell-based PrP 5' UTR mRNA reporter, plate reader | inhibition, % (no concentration beside the values) | AID 488862 | actives 0.35% (n = 340,000); in the data active = inhibition above about 52%; also: 0 = median of the neutral control wells
TcdB GH inh: inhibitors of Clostridioides difficile toxin B glycohydrolase. P18177. TcdB glycohydrolase enzymatic assay, plate reader. inhibition, % at 9.99 µM. actives 0.24% (n = 350,000). AID 652162; in the data active = inhibition above about 10%
Target sequence (P18177 whole entry, looked up): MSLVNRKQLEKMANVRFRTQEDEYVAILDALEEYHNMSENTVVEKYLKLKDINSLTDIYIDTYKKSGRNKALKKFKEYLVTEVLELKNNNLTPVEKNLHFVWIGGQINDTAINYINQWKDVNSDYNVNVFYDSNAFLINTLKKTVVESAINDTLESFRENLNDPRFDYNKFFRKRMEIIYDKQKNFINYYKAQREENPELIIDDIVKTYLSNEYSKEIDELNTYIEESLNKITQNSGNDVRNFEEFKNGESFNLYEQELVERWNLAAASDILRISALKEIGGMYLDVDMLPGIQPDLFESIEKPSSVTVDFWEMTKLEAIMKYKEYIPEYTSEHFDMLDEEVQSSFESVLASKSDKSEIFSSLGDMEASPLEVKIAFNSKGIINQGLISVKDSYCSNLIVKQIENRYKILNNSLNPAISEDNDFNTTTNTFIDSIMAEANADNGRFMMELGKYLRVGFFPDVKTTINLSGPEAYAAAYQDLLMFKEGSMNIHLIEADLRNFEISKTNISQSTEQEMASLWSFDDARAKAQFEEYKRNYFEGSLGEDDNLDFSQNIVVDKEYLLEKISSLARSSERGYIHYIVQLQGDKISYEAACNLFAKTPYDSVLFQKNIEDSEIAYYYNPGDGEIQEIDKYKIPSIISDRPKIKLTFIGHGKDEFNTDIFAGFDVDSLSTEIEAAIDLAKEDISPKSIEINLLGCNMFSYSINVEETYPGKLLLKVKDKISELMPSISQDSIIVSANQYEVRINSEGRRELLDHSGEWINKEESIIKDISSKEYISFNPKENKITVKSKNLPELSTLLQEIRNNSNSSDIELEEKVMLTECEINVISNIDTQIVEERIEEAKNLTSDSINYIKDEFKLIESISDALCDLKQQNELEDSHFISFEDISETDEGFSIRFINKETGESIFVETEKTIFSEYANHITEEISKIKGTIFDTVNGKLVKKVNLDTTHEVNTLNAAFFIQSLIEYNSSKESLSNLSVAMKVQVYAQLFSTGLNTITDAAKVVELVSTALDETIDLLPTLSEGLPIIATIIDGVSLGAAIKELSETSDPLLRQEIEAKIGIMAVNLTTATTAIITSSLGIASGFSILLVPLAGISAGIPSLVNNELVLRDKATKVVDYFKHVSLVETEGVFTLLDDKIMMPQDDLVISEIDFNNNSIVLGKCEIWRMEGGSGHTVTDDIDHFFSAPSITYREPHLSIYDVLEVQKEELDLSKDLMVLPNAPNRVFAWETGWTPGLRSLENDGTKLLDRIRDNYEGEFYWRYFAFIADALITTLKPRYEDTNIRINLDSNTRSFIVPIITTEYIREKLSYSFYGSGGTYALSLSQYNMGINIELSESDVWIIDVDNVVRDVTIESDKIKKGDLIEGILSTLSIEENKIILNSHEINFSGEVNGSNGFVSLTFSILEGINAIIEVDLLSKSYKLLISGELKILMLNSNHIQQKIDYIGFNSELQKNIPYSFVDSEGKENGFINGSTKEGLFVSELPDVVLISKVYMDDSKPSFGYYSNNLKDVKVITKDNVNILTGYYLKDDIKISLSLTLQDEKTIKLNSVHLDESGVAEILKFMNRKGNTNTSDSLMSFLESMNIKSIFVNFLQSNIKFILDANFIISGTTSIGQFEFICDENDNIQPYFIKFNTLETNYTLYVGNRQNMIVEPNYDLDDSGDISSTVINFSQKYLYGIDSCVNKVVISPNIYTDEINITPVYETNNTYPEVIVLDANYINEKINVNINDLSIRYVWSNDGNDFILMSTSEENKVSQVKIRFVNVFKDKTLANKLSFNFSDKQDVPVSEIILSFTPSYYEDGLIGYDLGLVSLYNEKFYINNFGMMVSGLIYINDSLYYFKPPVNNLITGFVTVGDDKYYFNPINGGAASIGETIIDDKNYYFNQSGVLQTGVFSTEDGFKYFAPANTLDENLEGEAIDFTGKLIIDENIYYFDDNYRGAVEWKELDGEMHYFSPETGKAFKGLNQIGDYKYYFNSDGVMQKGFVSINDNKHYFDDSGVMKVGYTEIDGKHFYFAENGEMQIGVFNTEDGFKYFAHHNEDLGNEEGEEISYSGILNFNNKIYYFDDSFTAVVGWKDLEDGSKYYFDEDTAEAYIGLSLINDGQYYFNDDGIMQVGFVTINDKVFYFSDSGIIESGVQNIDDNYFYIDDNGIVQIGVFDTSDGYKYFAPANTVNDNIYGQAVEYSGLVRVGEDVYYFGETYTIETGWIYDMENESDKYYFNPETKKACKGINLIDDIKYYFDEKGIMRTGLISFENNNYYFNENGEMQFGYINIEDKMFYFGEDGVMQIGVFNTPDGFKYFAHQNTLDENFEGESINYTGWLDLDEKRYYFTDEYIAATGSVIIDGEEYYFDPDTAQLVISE
PriA SSB inh: inhibitors of Klebsiella pneumoniae PriA binding to SSB C-terminal tail. AlphaScreen SSBct-PriA binding, biotinylated peptide. inhibition, % at 33 µM. actives 0.6% (n = 430,000); in the data active = inhibition mostly above about 37%, no sharp cut-off; inactive = mostly below about 20%;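 also: plate controls were negative control peptide for no effect and reference peptide for full effect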
BioA inh: inhibitors of Mycobacterium tuberculosis BioA enzyme. purified M. tuberculosis BioA enzyme, plate reader. inhibition, % at 9.99 µM. actives 0.096% (n = 360,000). AID 602481; in the data active = inhibition above about 40%
Mtb hypoxia rep: reduces hypoxia-regulated biosensor signal in M. tuberculosis. fluorescence inhibition, % (no concentration beside the values). actives 0.1% (n = 300,000). M. tuberculosis hypoxia-regulated fluorescent reporter, fluorescence; in the data active = fluorescence inhibition mostly above about 23%, no sharp cut-off; inactive = mostly below about 17%
FadD28 FP inh: inhibitors of Mycobacterium tuberculosis FadD28 bisubstrate binding; FadD28 bisubstrate probe binding, fluorescence polarization; inhibition, % at 12.5 µM; actives 0.22% (n = 360,000); AID 588549; in the data active = inhibition above about 8.5%, passing the limit was not always enough
The depositor's hits bear a star; ! = a repeat was not active. Compounds with a hit are over-represented: about 1% of the library has one in this group of screens.

N#CCCn1cc(C#N)c(-c2ccc(Br)cc2)n1 was read as PriA SSB inh -7.
For NCc1ccnc(-c2ccccn2)n1 the results were PriA SSB inh 126*.
`C=CC#CC[N+]1(CC#Cc2ccccc2)CCOCC1` gave PrP UTR inh -2, TcdB GH inh 1, PriA SSB inh 54*, Mtb hypoxia rep 11 and FadD28 FP inh 2.
For Cn1cnnc1SCc1ccc(F)c2ccccc12 the results were PrP UTR inh -57, PriA SSB inh -3, BioA inh 3, Mtb hypoxia rep 14 and FadD28 FP inh -3.
`C=C1CC[C@@]2(O)[C@H]3Cc4ccc(O)c5c4[C@@]2(CCN3CC2CC2)[C@H]1O5` gave PrP UTR inh -9, PriA SSB inh 41*, BioA inh 0 and FadD28 FP inh -2.
Screening Cc1cnc([N+](=O)[O-])n1CCOC(=O)NC(=O)c1ccc(F)cc1 returned PrP UTR inh -13, TcdB GH inh 32*, PriA SSB inh 3, Mtb hypoxia rep -5 and FadD28 FP inh -3.
Screening CCN(CC)c1ccc(C=NNS(=O)(=O)c2ccc(C)c([N+](=O)[O-])c2)cc1 returned PriA SSB inh 39* and Mtb hypoxia rep -10.
Cc1ccc(S(=O)(=O)N2CCCCC2C(=O)NCc2ccco2)cc1 (stereo unspecified) was read as PrP UTR inh -25, PriA SSB inh -16, BioA inh -1 and FadD28 FP inh -1.
Nc1ccc2c(c1)-c1ccccc1S(=O)(=O)N2 was read as PrP UTR inh -8, PriA SSB inh 26, Mtb hypoxia rep 13 and FadD28 FP inh 25*.
Screening Cc1ccc(SCCN2CCC(C)CCC2=O)cc1 (stereo unspecified) returned PrP UTR inh -48, TcdB GH inh 0, PriA SSB inh -10, BioA inh 0, Mtb hypoxia rep 12 and FadD28 FP inh -4.
Screening CCN(CC)S(=O)(=O)c1cc(C(=O)Nc2cccnc2Cl)ccc1Cl returned PrP UTR inh -9, TcdB GH inh 11*, PriA SSB inh -9, Mtb hypoxia rep 7 and FadD28 FP inh -1.
COc1cccc(C=NNc2ccc([N+](=O)[O-])cc2)c1O was read as PriA SSB inh 2 and Mtb hypoxia rep -8.
CC(=O)NS(=O)(=O)c1ccc(N=c2ssc3c2-c2ccc(C)cc2NC3(C)C)cc1 was read as PrP UTR inh -2, PriA SSB inh 20, Mtb hypoxia rep 9 and FadD28 FP inh 14*.
Screening COc1cc2c(c(OC)c1OC)-c1ccc(O)c(=O)cc1[C@@H](NC(C)=O)CC2 returned PrP UTR inh 0, TcdB GH inh 0, PriA SSB inh -13, BioA inh 1 and FadD28 FP inh 0.
Screening CC1Cc2ccccc2N1S(=O)(=O)c1cccc(C(=O)NCc2ccncc2)c1 (stereo unspecified) returned PrP UTR inh 2, TcdB GH inh 2, PriA SSB inh 9, BioA inh 3, Mtb hypoxia rep -11 and FadD28 FP inh -1.
For CCN(CC)c1ccc(/C=c2/sc3nnc(-c4ccccc4C)n3c2=O)cc1 the results were PrP UTR inh -30, BioA inh -3 and FadD28 FP inh 1.
For CCCCNC(=S)NCc1ccc2[nH]c(C)cc2c1 the results were PrP UTR inh -2, TcdB GH inh 0, PriA SSB inh 50*!, BioA inh 1, Mtb hypoxia rep -7 and FadD28 FP inh -5.
For CC(=O)c1ccc(N2CCN(c3ccc(C(N)=O)cc3[N+](=O)[O-])CC2)cc1 the results were PrP UTR inh -24, TcdB GH inh 1, PriA SSB inh 0, Mtb hypoxia rep 13 and FadD28 FP inh -4.
For Cc1ccc(/C=C/C(=O)N(Cc2cccs2)C2CCS(=O)(=O)C2)cc1 (stereo unspecified) the results were TcdB GH inh 1, PriA SSB inh -6, BioA inh 1, Mtb hypoxia rep 5 and FadD28 FP inh 0.
`O=C(O)c1cc(N=Nc2c(O)ccc3ccccc23)cc(C(=O)O)c1` gave PrP UTR inh -46, TcdB GH inh 1, PriA SSB inh 7 and FadD28 FP inh 13*.
`COc1cccc(/C=N/n2c(C3CCCCC3)n[nH]c2=S)c1O` gave PrP UTR inh -12, TcdB GH inh 2, BioA inh 0 and FadD28 FP inh 15*.
Screening CC[C@]12c3[nH]c4cc(-c5ccco5)ccc4c3CCN1C(=O)[C@@H](CC(=O)NCc1ccc(OC)c(OC)c1)C[C@@H]2C(=O)N1CCN(C(=O)C2CC2)CC1 returned PrP UTR inh -19, TcdB GH inh 1, PriA SSB inh -7, BioA inh 0, Mtb hypoxia rep -11 and FadD28 FP inh -5.
`CC(Oc1cc2oc(=O)c3c(c2cc1Cl)CCC3)C(=O)NCc1ccccn1` (stereo unspecified) gave PrP UTR inh -6, TcdB GH inh -1, PriA SSB inh 12, BioA inh 63*, Mtb hypoxia rep -1 and FadD28 FP inh -1.
Screening Oc1cccc2cc(Nc3ccccc3)cnc12 returned TcdB GH inh 1, BioA inh 0 and FadD28 FP inh -1.
For O=C1C(SCCO)=C(SCCO)C(=O)c2ccccc21 the results were PrP UTR inh -3, TcdB GH inh -5, PriA SSB inh 101*, BioA inh 2 and FadD28 FP inh -1.
For O=C(NC(=S)Nc1ccccc1[N+](=O)[O-])c1ccccc1 the results were PrP UTR inh -37, TcdB GH inh 1, PriA SSB inh 11, Mtb hypoxia rep 1 and FadD28 FP inh -4.
For NC(=NOC(=O)c1ccc(Cl)cc1Cl)c1ccccn1 the results were PriA SSB inh -23.
Screening Fc1cccc(CON=Cc2c(-c3ccccc3)nc3ccc(Cl)cn23)c1 returned PriA SSB inh -5 and Mtb hypoxia rep 38*.
CC12CC[C@H]3[C@@H](CCC4(O)C[C@H](O)CCC34C=NNC(=O)Cc3ccccc3)C1(O)CCC2C1=CC(=O)OC1 (stereo partly specified) was read as PriA SSB inh -7 and Mtb hypoxia rep 0.
`Cc1ccc(NCc2ccccc2O)cc1` gave PrP UTR inh -29, PriA SSB inh 9, Mtb hypoxia rep 4 and FadD28 FP inh -1.
NC(=O)NN=C1CC2CC1C1C=CCC21 (stereo unspecified) was read as PrP UTR inh -11, TcdB GH inh 14*, PriA SSB inh -15 and FadD28 FP inh -2.
COc1ccccc1CNC(=O)COC(=O)Cc1c(Cl)cccc1Cl was read as PrP UTR inh -34, TcdB GH inh 0, PriA SSB inh -23, BioA inh 0, Mtb hypoxia rep 8 and FadD28 FP inh -5.
For CC(C)(O)C(O)COc1c2ccoc2cc2oc(=O)ccc12 (stereo unspecified) the results were PrP UTR inh -13, TcdB GH inh -4, PriA SSB inh 40*, BioA inh 1, Mtb hypoxia rep 7 and FadD28 FP inh -4.
`COc1ccccc1N1CCN(Cc2ccc(O)c3ncccc23)CC1` gave PriA SSB inh 73*, BioA inh -3, Mtb hypoxia rep -6 and FadD28 FP inh -1.
Screening Cc1ccc(C(=O)NCC(=O)Nc2ccc(F)c(F)c2F)cc1 returned PrP UTR inh -17, TcdB GH inh 0, PriA SSB inh -9, BioA inh -1, Mtb hypoxia rep -1 and FadD28 FP inh -5.
